# In paper PMC9911399, “Two distinct binding modes provide the RNA-binding protein RbFox with extraordinary sequence specificity”:
# Positions count from the first letter of the chain named. Over roughly 16,000 sequences, “ka relative to ugcaugu” has its median near 0.0091; the highest 2% begin near 0.032. The entries come from a sample that favours the highest values as a whole.
# T1: RBFOX1 RRM (Homo sapiens, UniProt Q9NWB1 109-208)
# T1 sequence: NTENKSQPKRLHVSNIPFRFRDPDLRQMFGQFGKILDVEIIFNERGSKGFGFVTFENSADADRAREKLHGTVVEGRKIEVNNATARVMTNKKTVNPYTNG
# B1: GUUAUGC (DNA:RNA)
# RNA: GGGAGACCGGAAUUCAGAUUGUCCGUUAUGCUUAAAUCCCGUCGUAGCCACCA
# DNA 1: CAATCTGAATTCCGGTCTCCC
# DNA 2: TGGTGGCTACGACGGGATT
# B2: GCCAUGC (DNA:RNA)
# RNA: B1 RNA with U26C, U27C
# DNA 1: CAATCTGAATTCCGGTCTCCC
# DNA 2: TGGTGGCTACGACGGGATT
# B3: CGCAUGC (DNA:RNA)
# RNA: B1 RNA with G25C, U26G, U27C
# DNA 1: CAATCTGAATTCCGGTCTCCC
# DNA 2: TGGTGGCTACGACGGGATT
# B4: GUAUGCU (DNA:RNA)
# RNA: B1 RNA with U27A, A28U, U29G, G30C, C31U
# DNA 1: CAATCTGAATTCCGGTCTCCC
# DNA 2: TGGTGGCTACGACGGGATT
# B5: GCAUGCU (DNA:RNA)
# RNA: B1 RNA with U26C, U27A, A28U, U29G, G30C, C31U
# DNA 1: CAATCTGAATTCCGGTCTCCC
# DNA 2: TGGTGGCTACGACGGGATT
# B6: GUCAUGC (DNA:RNA)
# RNA: B1 RNA with U27C
# DNA 1: CAATCTGAATTCCGGTCTCCC
# DNA 2: TGGTGGCTACGACGGGATT
# B7: GGCAUGC (DNA:RNA)
# RNA: B1 RNA with U26G, U27C
# DNA 1: CAATCTGAATTCCGGTCTCCC
# DNA 2: TGGTGGCTACGACGGGATT
# B8: GAAUGCU (DNA:RNA)
# RNA: B1 RNA with U26A, U27A, A28U, U29G, G30C, C31U
# DNA 1: CAATCTGAATTCCGGTCTCCC
# DNA 2: TGGTGGCTACGACGGGATT
# B9: GCAUUGC (DNA:RNA)
# RNA: B1 RNA with U26C, U27A, A28U
# DNA 1: CAATCTGAATTCCGGTCTCCC
# DNA 2: TGGTGGCTACGACGGGATT
# B10: UGAGAAA (DNA:RNA)
# RNA: GGGAGACCGGAAUUCAGAUUGUCCUGAGAAAUUAAAUCCCGUCGUAGCCACCA
# DNA 1: CAATCTGAATTCCGGTCTCCC
# DNA 2: TGGTGGCTACGACGGGATT
# B11: UCCUACG (DNA:RNA)
# RNA: B10 RNA with G26C, A27C, G28U, A30C, A31G
# DNA 1: CAATCTGAATTCCGGTCTCCC
# DNA 2: TGGTGGCTACGACGGGATT
# B12: AACCACA (DNA:RNA)
# RNA: B10 RNA with U25A, G26A, A27C, G28C, A30C
# DNA 1: CAATCTGAATTCCGGTCTCCC
# DNA 2: TGGTGGCTACGACGGGATT
# B13: ACAUAGU (DNA:RNA)
# RNA: B10 RNA with U25A, G26C, G28U, A30G, A31U
# DNA 1: CAATCTGAATTCCGGTCTCCC
# DNA 2: TGGTGGCTACGACGGGATT
# B14: CGCCAUA (DNA:RNA)
# RNA: B10 RNA with U25C, A27C, G28C, A30U
# DNA 1: CAATCTGAATTCCGGTCTCCC
# DNA 2: TGGTGGCTACGACGGGATT
# B15: AUUUUUA (DNA:RNA)
# RNA: B1 RNA with G25A, A28U, G30U, C31A
# DNA 1: CAATCTGAATTCCGGTCTCCC
# DNA 2: TGGTGGCTACGACGGGATT
# B16: UGUUCCG (DNA:RNA)
# RNA: B10 RNA with A27U, G28U, A29C, A30C, A31G
# DNA 1: CAATCTGAATTCCGGTCTCCC
# DNA 2: TGGTGGCTACGACGGGATT
# B17: ACGCACG (DNA:RNA)
# RNA: B10 RNA with U25A, G26C, A27G, G28C, A30C, A31G
# DNA 1: CAATCTGAATTCCGGTCTCCC
# DNA 2: TGGTGGCTACGACGGGATT
# B18: GCACGAG (DNA:RNA)
# RNA: B10 RNA with U25G, G26C, G28C, A29G, A31G
# DNA 1: CAATCTGAATTCCGGTCTCCC
# DNA 2: TGGTGGCTACGACGGGATT
# B19: CCGCACG (DNA:RNA)
# RNA: B10 RNA with U25C, G26C, A27G, G28C, A30C, A31G
# DNA 1: CAATCTGAATTCCGGTCTCCC
# DNA 2: TGGTGGCTACGACGGGATT
# B20: UCGCACC (DNA:RNA)
# RNA: B10 RNA with G26C, A27G, G28C, A30C, A31C
# DNA 1: CAATCTGAATTCCGGTCTCCC
# DNA 2: TGGTGGCTACGACGGGATT
# B21: GCACACG (DNA:RNA)
# RNA: B10 RNA with U25G, G26C, G28C, A30C, A31G
# DNA 1: CAATCTGAATTCCGGTCTCCC
# DNA 2: TGGTGGCTACGACGGGATT
# B22: UCGUCCG (DNA:RNA)
# RNA: B10 RNA with G26C, A27G, G28U, A29C, A30C, A31G
# DNA 1: CAATCTGAATTCCGGTCTCCC
# DNA 2: TGGTGGCTACGACGGGATT
# B23: GCACGUA (DNA:RNA)
# RNA: B10 RNA with U25G, G26C, G28C, A29G, A30U
# DNA 1: CAATCTGAATTCCGGTCTCCC
# DNA 2: TGGTGGCTACGACGGGATT
# B24: GCACGAU (DNA:RNA)
# RNA: B10 RNA with U25G, G26C, G28C, A29G, A31U
# DNA 1: CAATCTGAATTCCGGTCTCCC
# DNA 2: TGGTGGCTACGACGGGATT
# B25: CGCACCG (DNA:RNA)
# RNA: B1 RNA with G25C, U26G, U27C, U29C, G30C, C31G
# DNA 1: CAATCTGAATTCCGGTCTCCC
# DNA 2: TGGTGGCTACGACGGGATT
# B26: UCGCACG (DNA:RNA)
# RNA: B10 RNA with G26C, A27G, G28C, A30C, A31G
# DNA 1: CAATCTGAATTCCGGTCTCCC
# DNA 2: TGGTGGCTACGACGGGATT
# B27: GCACGUG (DNA:RNA)
# RNA: B1 RNA with U26C, U27A, A28C, U29G, G30U, C31G
# DNA 1: CAATCTGAATTCCGGTCTCCC
# DNA 2: TGGTGGCTACGACGGGATT
# B28: GCACGAA (DNA:RNA)
# RNA: B10 RNA with U25G, G26C, G28C, A29G
# DNA 1: CAATCTGAATTCCGGTCTCCC
# DNA 2: TGGTGGCTACGACGGGATT
# B29: UUUCUCU (DNA:RNA)
# RNA: B1 RNA with G25U, A28C, G30C, C31U
# DNA 1: CAATCTGAATTCCGGTCTCCC
# DNA 2: TGGTGGCTACGACGGGATT
# B30: CAUGAAC (DNA:RNA)
# RNA: B10 RNA with U25C, G26A, A27U, A31C
# DNA 1: CAATCTGAATTCCGGTCTCCC
# DNA 2: TGGTGGCTACGACGGGATT
# B31: CGAUGUC (DNA:RNA)
# RNA: B10 RNA with U25C, G28U, A29G, A30U, A31C
# DNA 1: CAATCTGAATTCCGGTCTCCC
# DNA 2: TGGTGGCTACGACGGGATT
# Molecular target: T1, RBFOX1 RRM
# Assay: EMSA; HiTS-Eq, 1 nM pool, 10 min; buffer printed only for the single-RNA assays: 10 mM Tris pH 7.5, 150 mM NaCl, 3.4 mM EDTA, 0.001% NP-40, 30 C
# Conditions: tags: His6 N-terminal (pET28a); label: 5' 32P
# Outline: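 A pool of RNA with 7 randomized nucleotides, 5′-radiolabelled and with DNA-annealed flanks, was equilibrated at 1 nM for 10 min in 50 µL with purified RbFox RRM, wild type or mutant, across increasing protein concentrations. Free RNA was separated by 8% native PAGE, excised, reverse-transcribed, barcoded by PCR and sequenced. Relative association constants were obtained from read-count changes of each RNA species versus the control reaction and normalised to the cognate motif.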
row,Binder,binding signal
1,B1,0.0151 KA relative to UGCAUGU
2,B2,0.0131 KA relative to UGCAUGU
3,B3,0.895 KA relative to UGCAUGU
4,B4,0.018 KA relative to UGCAUGU
5,B5,0.779 KA relative to UGCAUGU
6,B6,0.0144 KA relative to UGCAUGU
7,B7,0.627 KA relative to UGCAUGU
8,B8,0.0201 KA relative to UGCAUGU
9,B9,0.0184 KA relative to UGCAUGU
10,B10,0.016 KA relative to UGCAUGU
11,B11,0.00598 KA relative to UGCAUGU
12,B12,0.00121 KA relative to UGCAUGU
13,B13,0.00187 KA relative to UGCAUGU
14,B14,0.00265 KA relative to UGCAUGU
15,B15,0.00169 KA relative to UGCAUGU
16,B16,0.0186 KA relative to UGCAUGU

row,Binder,binding signal
1,B17,0.0314 KA relative to UGCAUGU
2,B18,0.0362 KA relative to UGCAUGU
3,B19,0.0481 KA relative to UGCAUGU
4,B20,0.0108 KA relative to UGCAUGU
5,B21,0.00843 KA relative to UGCAUGU
6,B22,0.016 KA relative to UGCAUGU
7,B23,0.0281 KA relative to UGCAUGU
8,B24,0.0227 KA relative to UGCAUGU
9,B25,0.00744 KA relative to UGCAUGU
10,B26,0.0586 KA relative to UGCAUGU
11,B27,0.0821 KA relative to UGCAUGU
12,B28,0.0197 KA relative to UGCAUGU
13,B29,0.0126 KA relative to UGCAUGU
14,B30,0.00509 KA relative to UGCAUGU
15,B31,0.0174 KA relative to UGCAUGU
